Over roughly 33,000 sequences, “e-score” has its median near -0.038; the highest 2% begin near 0.33. For the sample, the highest values were picked, then their nearest neighbours and some sequences at random.
biological target: T1, GST-Rok-C97-191 (Bacillus subtilis subsp. subtilis str. …, UniProt O34857 97-191); assay: protein binding microarray; Rok is a gene silencer of Bacillus subtilis; high values mean tight binding; details: protein: recombinant; tags: GST (pTH5325, pDEST15-Magic modified); dsDNA, one strand shown
T1 sequence: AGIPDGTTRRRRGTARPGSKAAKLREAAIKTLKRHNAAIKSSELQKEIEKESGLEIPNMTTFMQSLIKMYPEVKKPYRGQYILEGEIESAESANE
Method in brief: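 Every oligonucleotide joins a 25-mer constant primer to a 35-mer variable part drawn from a de Bruijn sequence of order 10, so each non-palindromic 8-mer appears at least 32 times and each palindromic 8-mer 16 times. The preference for every 8-mer is reported as a unitless, rank-based enrichment score (E-score). This score spans 0.5 for the most favored 8-mer to −0.5 for the most disfavored.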

Sequence	binding signal [E-score]
AACTATAA	0.309
GCCCTGTA	-0.192
ACGACTTC	0.0725
AAATTTAG	0.242
ATCTGTAG	0.37
GAAGAGGA	-0.151
TAAACGCA	-0.0161
AATCAATA	0.227
GGCTACTA	0.0153
AATCCTTA	0.107
AGTCCATC	-0.159
AGTAATTA	0.376
GTACAAAC	0.304
GATTTACC	0.187
ATAGTAGG	0.329
CAAGGATG	-0.044
ATGGAAAG	-0.0465
AGAGATAC	0.166
GAAATGCA	-0.0957
AGCTGAAC	-0.0772
CATGGTAG	0.188
CAGCTAAA	0.0943
ATAGTAGA	0.355
AAAAAGAG	-0.0136
AATTCTAT	0.286

Sequence	binding signal [E-score]
ACTAATGC	0.262
TAAAACAA	0.0349
GCTAACAC	-0.0971
ACTTTTGA	0.0573
TTACGTAA	0.261
GAGGTAGC	-0.122
AGCGCCCC	-0.198
AATAGTAT	0.332
AGTACTAC	0.35
GATATATC	0.403
ATATAGCA	0.3
CAGGTAGA	0.223
ATACTGCA	0.287
TAGTCAAA	0.158
GAGTACTA	0.0418
ACTACTGC	0.113
ACTACTCG	0.159
CACTAATA	0.33
GAAATTAC	0.359
GTACCTAC	0.349
GATAGAGC	-0.0336
CTAGTAGA	0.382
TTAGAAAA	0.263
CGTATATA	0.258
GCGGCAGA	-0.0665

Sequence	binding signal [E-score]
ACCTATGC	-0.0256
AAGCACAA	0.035
CCATTAAA	-0.149
CTATATCC	0.17
ACAATGGA	-0.0232
TGGTCTAA	0.0359
AACATACT	0.0962
ATGATACG	0.141
ACGCACCA	-0.186
AATACACA	0.173
TTTAGAAA	0.175
GATTGTAA	0.0411
CTGTGAGA	-0.127
ATCTAGGC	0.0159
CTATACTC	0.173
CAAATGGC	0.0931
CTCCTTGA	-0.109
ATTATTAC	0.387
ATGAAAGC	-0.0998
AAAGGTCA	-0.146
AACCAATT	0.204
GTACGTAA	0.0489
GAGGCTGA	-0.165
GAGTTTCA	-0.0326
ATAGCTAG	0.271

Sequence	binding signal [E-score]
ATGGTACA	0.199
GTAGTTTA	0.423
CATATACC	0.222
AAATACGG	0.213
ACCTACTG	0.238
CTAATAGA	0.252
CGAGTCCG	-0.192
CACTTATA	0.281
CTAAAGTC	0.0658
AGTACTCA	-0.0984
CGTCCACC	-0.198
ACGATGCT	0.0784
ATAGTATC	0.278
GATATTAC	0.328
AACTAGTA	0.47
AATGTACT	0.296
ATATAATG	0.3
ACTATCTA	0.364
CACTATCA	0.175
AAATTACC	0.365
CCTACCAG	0.0329
GAAGTATA	0.164
AACCTGCG	-0.0596
GGTAGTCA	0.192
GGAATGCA	-0.0343

Sequence	binding signal [E-score]
ATTTGTAC	0.333
AGCCAATA	-0.0503
AATATAGC	0.349
CATATACA	0.22
AAAACTAC	0.433
CACAAGAA	-0.0545
CACTACCC	-0.0292
GAAGCCGA	-0.0818
ACTCACTG	0.00942
TAATACTA	0.401
ATAGAATC	0.274
CTACCACA	0.343
GTACTTAA	0.314
ATTTTATA	0.385
AATGTATG	0.309
AAAACTGT	0.0809
GCAAACCA	-0.0828
AGGTCACA	-0.186
AATATAAG	0.26
TACGGCCA	-0.0766
GACTAGGA	-0.0139
GTATTTGA	0.0326
AATACTGT	0.083
CTGTCCCA	-0.0317
ATACTGTA	0.334

Sequence	binding signal [E-score]
GATAGAGA	0.104
TATATAGA	0.397
ACTCGTTA	0.225
AAAACTGG	0.0097
CGACATGC	-0.104
CGTAAAAA	-0.0178
GCAACATA	0.217
GAATAATC	-0.0939
GAAGATAA	0.224
ACTACCAT	0.353
ATATTTTG	0.237
GAATCTCC	0.0847
GACTACAA	-0.00391
CACTATAA	0.155
AATAAATA	0.258
GGATAGTA	0.142
ACTAGTCG	0.181
GTATCGTA	0.268
CTGTAGAA	0.258
GCGGGGAA	-0.189
AAAAGAGA	0.147
CCTAGATC	0.0939
AGCGTTCC	-0.026
AGATAGTG	0.174
CTCACATC	-0.132

Sequence	binding signal [E-score]
CAACGGAC	-0.085
GGAGTAGA	0.102
ATTACTAA	0.326
CCAAATAC	0.137
AACCAGTA	0.278
TATTAATA	0.352
ATGGTCAA	0.137
AGCCATTG	-0.0954
CGGTAAAC	0.0274
CTACAAAC	0.114
CTCCCATC	-0.161
GTTATGCA	0.256
GTAGTAGA	0.368
AAGCGGAC	-0.0303
CTGGTATA	0.205
CAAGGGCC	-0.186
AGACTAGA	0.199
AGTAGTGC	0.12
ATTTTCTC	0.255
GCTAATTA	0.289
CTCTTTAC	0.0967
ATCCGTCC	-0.186
CTATTAAA	0.0376
AGAGAAGG	-0.195
TAACTAGA	0.247

Sequence	binding signal [E-score]
AAGATAAT	0.339
ATTTAGGG	-0.024
GTCTATTA	0.0713
ATCGCCGC	-0.0266
AATATAAT	0.23
GGTTTGGA	-0.0233
GCTAGCTA	0.119
GATCTATA	0.305
GATATGTA	0.303
AATAACCG	0.184
CATATCGA	0.0885
CAGATACA	0.146
AAAATACC	0.357
ATAGTTTA	0.354
CGCAAATA	0.178
GAACCTAC	0.198
CTTACGGC	-0.196
ACGGTAGC	0.0805
AGTATATG	0.264
GGAACTAC	0.254
AATAGTAC	0.293
AGGAGGGA	-0.173
AATTCTAC	0.421
GATAGTTA	0.373
CTATATGA	0.0756

Sequence	binding signal [E-score]
AGTCCTCC	-0.0852
GCGGCCAA	-0.114
GACTTGGC	-0.0709
GCATGTAC	0.163
ATCAACTG	0.0687
AAATTCTA	0.379
AAGTACAC	0.275
GGATATAC	0.288
GCTAAATA	0.32
CTTAACTA	0.273
AAGCTACT	0.195
GGTAGAAC	0.4
TATACTAA	0.382
CGGTAGTC	0.174
AATTGGTC	-0.0353
GACAGCGA	-0.193
CCTATATA	0.283
ATAGATTG	0.304
AGTTACAG	0.193
CAAATTTA	0.31
AATGTAAG	0.112
GAAACTAA	0.313
TATTTCCA	0.228
ACTACATC	0.334
TCTAGAAA	0.205

Sequence	binding signal [E-score]
GAGATATA	0.301
CATTCATA	0.181
CAGTTATG	0.0833
TATTCCCA	0.217
ATGCTATA	0.35
GTGAGATA	0.0844
TAACGGTA	0.278
CGAGTTTC	0.049
CTACATAC	0.274
CACGATGA	-0.103
CTTGTATA	0.18
CTACATAG	0.152
ACAGTCCC	-0.126
TAAAAGGA	-0.0824
ACCGCTAA	0.13
CATCCCTA	-0.0266
GATCCGAC	-0.0267
AATAATAG	0.405
AGCAGTAT	0.0236
ATAATCTA	0.289
CTTTCTCA	-0.12
TCCGAGCA	0.113
CCTATTCG	-0.0809
ATATTTTA	0.384
AATCGACC	-0.0453

Sequence	binding signal [E-score]
CGGTAGAA	0.411
ACTATTAA	0.302
GATTACCA	0.14
CGAAGTCC	-0.0993
CAGCATGA	-0.0331
ATTAGTTG	0.118
CAACTACA	0.234
CAATAGTC	0.0177
ACATGCTA	0.33
TTAGCTAA	0.263
GTAACTAA	0.353
TAACAGTA	0.342
ATGTACCA	0.335
AATTAGTA	0.408
CCGATATC	0.0718
ATTATCTC	0.0108
CGCAAAGA	-0.193
ATTGTCCG	-0.0512
ACGCCTTA	0.073
GTGTTGTA	0.158
AGCTCGGG	-0.116
ATTCGACC	-0.138
AACGAGAG	-0.0985
GGTACTAA	0.249
AATAGTAA	0.338

Sequence	binding signal [E-score]
AAACTACC	0.473
AAATCTGT	0.141
ACCTACAT	0.227
CGACCACA	-0.0849
CTCGGGAC	-0.0122
GGGTAAAA	0.206
AGACTACA	0.0455
CAATTTTA	0.234
TATAGTAA	0.346
GGTAGACC	-0.0686
TAAATTTA	0.405
ACTATATG	0.283
CCTATTAG	0.16
CATTATGA	0.0691
CCGTAGAA	0.289
ATATAGTA	0.438
ATAGAATA	0.354
GGCTATCA	-0.0497
TAGTAAAA	0.37
CTGCGTAC	-0.112
CCATATAG	0.129
GCAAACTA	0.385
CAACAGTA	0.315
AAACTCCG	0.115
CTTACCAA	0.0678

Sequence	binding signal [E-score]
CTCTCTAC	0.064
AGTCTTGC	0.0754
AGCCAACC	-0.074
TCCATTCA	-0.131
GAGGAAAA	-0.0709
CTAGATTC	0.166
CATGTAGA	0.327
GTATTCGA	0.15
GATAGATA	0.347
GGTTCAAC	-0.0853
CGAATATA	0.245
CATAGATA	0.297
CACTACTG	0.0489
CGGTCGCA	-0.0742
GGGAAATA	0.229
AGTGGAAT	-0.0459
GTAAACGA	-0.119
CGATCTAC	0.335
ATATAGAC	-0.00572
CTCAATAA	0.215
ATAACTAA	0.249
GGGTAGAC	-0.0486
ACTATAGA	0.241
CCAGTACA	0.0219
TACTATAA	0.408

Sequence	binding signal [E-score]
GAATTTAC	0.282
CTACTTTC	0.275
AAACTACT	0.464
GGCTTGAA	-0.105
AATAGGGT	0.0409
AATGGTAG	0.441
ACTTGTTC	0.195
GGAGTTTA	0.0723
GTAGTAAA	0.338
GCTTACAC	-0.028
AAAATTAC	0.327
AGACCTGG	-0.167
ACTATCGA	0.348
CATATGAA	-0.0194
ACCATATG	0.229
ACAAGTCT	-0.182
AATGTACG	0.155
ATATTATA	0.379
CATGCCCC	-0.186

Reference: paper PMC6212790, “How bacterial xenogeneic silencer rok distinguishes foreign from self DNA in its resident genome”
